Laboratory results published in PubChem BioAssay (Tox21).
Records with an inconclusive call do not appear. Where a call stands in place of a potency, no number is given. Active and inactive are the calls of the source. Calls follow the shape of the dose curve; as a rule, active = well fitted cell-killing curve with a large enough effect in the repeat runs; inconclusive = weak or mixed curves, or effect the other way; inactive = flat fitted curve, though single readings scatter.

Experiment: qHTS RealTime-Glo MT Cell Viability Assay in HEK293 cells - 16 hour (AID 1224872); also: top concentration of the series differs between compounds; nearly all actives have a fitted effect of over 50% in size
Conditions: RealTime-Glo luminescence; series mostly up to 76.8 µM
Description: National Center for Advancing Translational Sciences [NCATS]
NIH Chemical Genomics Center [NCGC]
U.S. Environmental Protection Agency [EPA]
National Institutes of Environmental Health Sciences [NIEHS]
National Toxicology Program [NTP]
U.S. Food and Drug Administration [FDA]
Measure of cell viability is critical in the cell-base assay. Analysis of cell viability is necessary for the characterization of cell responses to cytotoxic drugs and environmental stress. A RealTime-Glo MT Cell Viability Assay to monitor cell viability in real time of continues cell culture during 40 hours of compound treatment was used to screen Tox21 10K library compounds in Hek293 cells. The RealTime-Glo MT Cell Viability Assay is a nonlytic, homogeneous, bioluminescent method to measure cell viability in real time using a simple, plate-based method. The assay involves adding NanoLuc luciferase and a cell-permeant prosubstrate to cells in culture. Viable cells reduce the proprietary prosubstrate to generate a substrate for NanoLuc luciferase. This substrate diffuses from cells into the surrounding culture medium, where it is rapidly used by the NanoLuc Enzyme to produce a luminescent signal. The signal correlates with the number of viable cells, making the assay well suited for cytotoxicity studies.
Tox21 Assay Protocol Summary:
The mixture of Hek293 cell suspension and reagents were dispensed at 600cells/6 ul/well in 1536-well tissue culture treated black solid bottom plates using a Multidrop dispenser. After the assay plates were incubated at a 37 C/5% CO2 incubator for 5 hours, 23 nL of compounds dissolved in DMSO, positive and negative controls was transferred to the assay plate by a pintool work station. The plates were incubated at 37 C for 40 hours. The luminescence intensity were measured at 0h, 8h, 16h, 24h, 32h and 40h time points using ViewLux plate reader during compound treatment.

| Compound | Potency |
| --- | --- |
| O=C/C=C/c1ccco1 | inactive |
| CCCCCCCCBr | inactive |
| COc1ccccc1OC | inactive |
| COc1ccc2c(C(=O)c3ccc(Cl)cc3)c(C)n(CC(=O)O)c2c1 | inactive |
| CCNc1nc(NCC)nc(SC)n1 | inactive |
| CCC(CC)(CNC(=O)CCCO)c1cccc(OC)c1 | inactive |
| CC[C@@H](CO)NC(=O)[C@@H]1C=C2c3cccc4[nH]cc(c34)C[C@H]2N(C)C1 | inactive |
| CCCN1CCC[C@@H]2Cc3nc(N)ncc3C[C@H]21 | inactive |
| C=CC1(C)OC(=O)N(c2cc(Cl)cc(Cl)c2)C1=O (stereo not given) | inactive |
| CN(CCO)CCO | inactive |
| O=S1(=O)OCCO1 | inactive |
| CC(C)(C)C(=O)C(Cl)Cl | inactive |
| CCCOC(=O)Cc1ccc(OCC(=O)N(CC)CC)c(OC)c1 | inactive |
| CCc1cc(OC)c(C[C@H](C)N)cc1OC | inactive |
| O=[N+]([O-])CCO | inactive |
| CC(O)CCl (stereo not given) | inactive |
| O=C(NC(=O)c1c(F)cccc1F)Nc1cc(Cl)c(F)c(Cl)c1F | inactive |
| [O-][Br+2]([O-])O | inactive |
| N#CC(Br)(Br)C(N)=O | inactive |
| CC1=C2[C@H]3OC(=O)[C@@H](C)[C@@H]3CC[C@@]2(C)C=CC1=O | inactive |

| Compound | Potency |
| --- | --- |
| O=c1[nH]c2ccccc2n1C1CCNCC1 | inactive |
| C#CC(C)(C)O | inactive |
| C=CCN1CC[C@]23CCCC[C@H]2[C@H]1Cc1ccc(O)cc13 | inactive |
| CCN[C@H](C)Cc1cccc(C(F)(F)F)c1 | inactive |
| O=c1[nH]c2ccccc2o1 | inactive |
| Cc1ccc(Cl)c(O)c1 | inactive |
| O=C(O)C(Cl)Br (stereo not given) | inactive |
| ClC(Cl)(Cl)Cl | inactive |
| O=C(Cl)/C=C/C(=O)Cl | inactive |
| CCC1(c2cccc(O)c2)CCCCN(C)C1 (stereo not given) | inactive |
| CCC1(c2ccccc2)CCC(=O)NC1=O (stereo not given) | inactive |
| CON(C)C(=O)Nc1ccc(Br)cc1 | inactive |
| COc1cccc([C@@]2(O)CCCC[C@@H]2CN(C)C)c1 | inactive |
| CC[C@H](N)c1ccccc1 | inactive |
| CCOC(=O)C(SP(=S)(OC)OC)c1ccccc1 (stereo not given) | inactive |
| CCN(CC)C1CCCCC1 | inactive |
| CC(=NC#N)N(C)Cc1ccc(Cl)nc1 | inactive |
| Cc1cc(OC(=O)N(C)C)nn1C(=O)N(C)C | inactive |
| COC(=O)c1ccccc1CS(=O)(=O)NC(=O)Nc1nc(OC)cc(OC)n1 | inactive |
| O=C1CC(=O)NC(=O)N1 | inactive |
